# GRIN3A LBD mod: modulators (binders) of human NR3A ligand-binding domain. 340,000 tested, 2.5% active. AID 1259313. Tm shift relative to glycine control, % at 25 µM. NR3A LBD differential scanning fluorimetry, Tm shift; 0% = protein alone, 100% = glycine-bound protein;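 active = melting temperature shift of at least 10% of the positive control shift, at one fixed dose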
# ADAM10 inh: inhibits human ADAM10; O14672; 370,000 tested, 0.62% active; recombinant ADAM10, EDANS/DABCYL FRET peptide cleavage, 3 h; inhibition, % at 7 µM;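 active = inhibition above a per-campaign cutoff equal to the mean of compounds falling between control-based bounds plus 3 SD, cut at about 20% in these data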;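 also: 0% = DMSO wells while the 100% control is not disclosed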
# Target sequence (O14672 214-748 limits assumed): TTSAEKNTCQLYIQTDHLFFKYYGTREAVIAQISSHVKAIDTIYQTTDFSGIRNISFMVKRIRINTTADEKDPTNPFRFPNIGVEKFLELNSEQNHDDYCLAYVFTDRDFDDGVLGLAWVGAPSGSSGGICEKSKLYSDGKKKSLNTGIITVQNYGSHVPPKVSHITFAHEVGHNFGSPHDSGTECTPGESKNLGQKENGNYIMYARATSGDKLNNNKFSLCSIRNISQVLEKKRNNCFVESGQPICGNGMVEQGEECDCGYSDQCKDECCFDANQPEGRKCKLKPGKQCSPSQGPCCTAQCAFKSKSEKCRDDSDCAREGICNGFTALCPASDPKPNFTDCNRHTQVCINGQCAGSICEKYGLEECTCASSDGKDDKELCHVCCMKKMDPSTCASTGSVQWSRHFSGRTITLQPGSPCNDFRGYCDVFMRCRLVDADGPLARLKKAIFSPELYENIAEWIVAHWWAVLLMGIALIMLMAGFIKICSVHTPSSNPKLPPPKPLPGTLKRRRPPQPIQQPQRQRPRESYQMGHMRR
# FAS-TE inh: blocks the thioesterase domain of human fatty acid synthase. 360,000 tested, 0.67% active. P49327. AID 602261. recombinant FAS-TE, OMFH fluorogenic substrate, fluorescence endpoint. inhibition, % at 15 µM;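 active = compounds whose normalised, plate-corrected inhibition of enzyme fluorescence in the single-dose primary screen is 50% or more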;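 also: 0% = DMSO with enzyme and 100% = substrate without enzyme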
# aDG glyco up: alpha-DG glycosylation activation. 360,000 tested, 0.22% active. activation, % at 10 µM. Pro5-aDG cells, alpha-DG glycosylation AlphaScreen (IIH6); 0% Pro5, 100% B10-LARGE cell signal;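 active = activation of at least 8% versus controls, or a plate z-score of at least 8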;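 also: Pro5 are CHO cells carrying HIG-tagged alpha-DG that lacks glycosylation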
# ADAM17 inh: ADAM17 inhibition, QFRET primary screen; inhibition, % at 6.95 µM; AID 720648; P78536; recombinant ADAM17, EDANS/DABCYL FRET peptide cleavage; 370,000 tested, 0.83% active;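 active = inhibition above the mean of compounds lying between control limits plus 3 SD, set per campaign, cut at about 8.5% in these data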;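 also: 0% = DMSO-only wells as the low control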
# ADAM10 confirm: human ADAM10 inhibition, confirmation | shares compounds with ADAM10 inh | ADAM10 QFRET peptide cleavage, EDANS fluorescence | inhibition, % at 6.95 µM | 2,100 tested, 1% active | AID 743208;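 active = inhibition above about 20% chosen separately for each screening run, limit read from the data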;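 also: 0% = DMSO wells and 100% = marimastat wells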
# ADAM17 counter: inhibits human ADAM17 in ADAM10 exosite counter-screen; shares compounds with ADAM10 inh; ADAM17 QFRET peptide cleavage, EDANS fluorescence; inhibition, % at 6.95 µM; 2,100 tested, 0.5% active;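 active = mean triplicate inhibition above the solvent-only control wells' mean plus 3 SD, cut at about 12% in these data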;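 also: 0% = DMSO wells and 100% = marimastat wells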
# The depositor's hits bear a star; i = inactive; nt = not tested or not shown. Only some compounds are listed: those with a hit (about 4% of all), similar ones and a draw of the others.
SMILES,GRIN3A LBD mod,ADAM10 inh,FAS-TE inh,aDG glyco up,ADAM17 inh,ADAM10 confirm,ADAM17 counter
O=C(c1cccs1)N1CCN(C(=O)c2cccs2)C1=S,2.4,-7.5,1.5,0.6,-5.5,nt,nt
CCNc1nc(NC(C)C)nc(SCCOc2ccc(C)cc2)n1,-2.1,23.6*,20.3,0.2,7.1,6.9,1.4
CCN(CC)c1ccc(NC(=O)COc2ccccc2C)cc1S(=O)(=O)Nc1ccccc1OC,6.7,20.6*,29.9,0.4,7.9,10.8,3.3
COc1ccc(/C=C2\SC(=S)N(CCCC(=O)N3CCOCC3)C2=O)cc1OC,1.0,0.7,0.6,0.4,-0.1,nt,nt
COc1ccc(Cl)cc1NS(=O)(=O)c1ccc(S(=O)(=O)N2CCCC2)cc1,-15.9,20.0*,36.9,0.1,2.4,0.9,0.5
CCO[C@H]1OC(C(=O)NCc2ccccc2)=C[C@@H](c2ccc(C(F)(F)F)cc2)[C@@H]1CCCO,-14.9,21.6*,26.4,0.1,2.1,-1.0,0.0
Cc1[nH]c2ccccc2c1N=Nc1ccccc1F,13.0*,29.8*,25.1,-0.5,8.1,5.6,1.4
COc1ccc(S(=O)(=O)N2CCC(C(=O)NCCCn3ccnc3)CC2)cc1C,1.2,6.0,-3.5,0.0,0.9,nt,nt
CCNc1nc(NCC)n2c(SC(C(=O)Nc3cc(C)ccc3C)c3ccccc3)nnc2n1 (stereo not given),-2.7,8.1,9.2,-0.1,6.5,nt,nt
Cc1cccc(NC(=O)CCCN=C2NS(=O)(=O)c3ccccc32)c1C,0.3,55.7*,-8.5,0.3,-5.2,-0.4,-0.6
N#Cc1c(NC(=O)CCn2cnc3ccccc3c2=O)oc(-c2ccccc2)c1-c1ccccc1,-5.1,20.1*,17.7,0.5,6.5,15.9,5.7
O=C(Nc1ccc(NC(=O)c2cccc([N+](=O)[O-])c2)cc1)c1cccc([N+](=O)[O-])c1,2.1,-1.6,20.0,0.0,0.2,nt,nt
COc1ccccc1-n1c(SCC(=O)c2ccc(O)cc2O)nc2cc([N+](=O)[O-])ccc21,29.9*,25.7*,24.8,-0.4,7.9,9.1,2.7
Cc1cc2c(cc1C)CSC(c1ccc(O)cc1)SC2,7.9,14.9,4.0,-0.2,4.8,nt,nt
COc1cccc(C(=O)NNC(=O)C(=O)Nc2ccc(C)c(Cl)c2)c1,2.9,65.2*,-1.6,0.1,6.0,33.2*,1.0
CCC(=O)c1ccc(OCC(O)Cn2c(C)nc3ccccc32)cc1 (stereo not given),0.6,-2.6,-4.6,3.2,-5.9,nt,nt
CCOC(=O)CN1N=C(c2ccc(Cl)cc2)CCC1=O,-2.0,1.0,-1.9,0.0,-3.3,nt,nt
O=C(NCCNc1ccc([N+](=O)[O-])cc1C(F)(F)F)c1ccccc1,-8.3,2.0,29.1,0.6,2.9,nt,nt
CCC(=O)N1CCc2cc(Br)cc(S(=O)(=O)NCCN3CCCC3)c21,-2.2,-3.8,-3.4,0.0,-3.1,nt,nt
CCOC(=O)[C@H]1[C@H]2COc3ccc(Cl)cc3[C@@H]2N2C(=O)c3cc(Br)ccc3NC(=O)[C@@]12C,-8.6,23.0*,50.0,0.3,6.0,5.2,0.8
Cc1cc(C)c(C)c(S(=O)(=O)Nc2ccc3cn[nH]c3c2)c1C,2.8,99.0*,1.4,1.2,-6.3,1.5,0.8
NC(=O)Nc1ccc(Nc2ccccc2)cc1,-1.8,6.7,-0.5,-0.1,0.8,nt,nt
Clc1cc2c(cc1/C=N/Nc1nc(N3CCOCC3)nc(N3CCOCC3)n1)OCO2,7.3,-7.0,11.6,-0.4,-6.4,nt,nt
CC[C@@H]1C(c2cccc(Cl)c2)=NN(c2ccc(Br)cc2)[C@H]1C(=O)N1CCOC1=O,4.5,nt,41.9,0.6,nt,nt,nt
Cc1c(Cl)cccc1NC(=O)CNC(=O)Cc1c[nH]c2ccccc12,0.2,32.7*,-0.9,0.4,0.1,3.0,0.1
SMILES,GRIN3A LBD mod,ADAM10 inh,FAS-TE inh,aDG glyco up,ADAM17 inh,ADAM10 confirm,ADAM17 counter
Cc1cc2n(n1)C(c1ccc3c(c1)OCO3)Nc1c(C)cccc1-2 (stereo not given),-0.9,-182.6,17.7,0.0,-46.9,nt,nt
Cn1c(CC(=O)Nc2ccc(Cl)c(Cl)c2)n[nH]c1=S,1.5,8.0,1.2,-0.1,1.6,nt,nt
COc1ccc(C(=O)Nc2ccccc2C(=O)N2CCOCC2)cc1Br,-0.4,-0.1,-7.2,0.1,-2.4,nt,nt
O=C(Cc1ccc(S(=O)(=O)N2CCOCC2)s1)NC1CCCCC1,-0.3,-1.6,-2.9,0.6,-1.8,nt,nt
Cc1ccnc(NS(=O)(=O)c2cccc3nsnc23)c1,1.2,20.4*,-2.8,-0.1,-0.5,1.6,1.4
COc1ccc(S(=O)(=O)N2CCC(C(=O)N3CCc4ccccc4C3)CC2)cc1,2.0,1.8,12.1,-0.2,-4.0,nt,nt
COC(=O)C1CN(Cc2cn(Cc3ccc(OC)cc3)nn2)CCS(=O)(=O)N1Cc1ccc(C)cc1 (stereo not given),nt,-3.6,nt,nt,-2.8,nt,nt
N#Cc1nc(-c2cccs2)oc1NCC1CCCO1 (stereo not given),-0.1,i,-1.8,-0.2,i,nt,nt
COc1ccc(/C=N/NC(=O)c2ccn[nH]2)cc1COc1ccc(Cl)cc1Cl,5.5,20.6*,-43.7,0.1,3.0,7.0,3.5
CCc1ccc(N2CC(C(=O)Nc3ccc(OC)c(S(=O)(=O)N4CCOCC4)c3)CC2=O)cc1 (stereo not given),nt,0.4,-5.0,0.0,0.8,nt,nt
CCn1nc(C)c(C(=O)Nc2cc(Oc3cc(C)cc(C)c3)cc([N+](=O)[O-])c2)c1C,-1.1,21.2*,45.8,-0.1,5.1,6.1,2.2
O=C(COc1ccc(Cl)cc1)NNC(=O)c1ccc2c(=O)n3c(nc2c1)CCC3,-1.3,81.2*,-1.3,-0.2,2.8,2.0,0.7
CC(=O)c1ccc(NC(=O)Nc2ccc(NS(=O)(=O)c3ccc(C)cc3)cc2)cc1,nt,23.9*,23.9,0.2,6.9,5.5,0.8
O=C(Cn1c(=O)[nH]c2ccsc2c1=O)NC1CCCCC1,0.5,-0.7,-3.1,0.0,-2.3,nt,nt
O=C(CCN1CCN(Cc2ccccc2)CC1)Nc1ccc(OCc2ccccc2)cc1,-1.1,20.7*,0.6,3.7,2.5,3.8,0.7
CCOC(=O)C(C)(C)N(Cc1ccc(C)cc1)S(=O)(=O)c1ccc(Cl)c([N+](=O)[O-])c1,2.7,16.8,40.6,0.9,2.9,nt,nt
COc1ccc(OC2C(=O)N(CCc3ccc(OC)c(OC)c3)C2c2ccc3c(c2)OCO3)cc1 (stereo not given),3.6,7.8,22.4,0.0,1.3,nt,nt
c1ccc2cc(N3CCCCC3)ccc2c1,-8.7,2.0,5.3,-0.1,-0.8,nt,nt
O=[N+]([O-])c1cccc(/C=C/c2ccc3cccc(O)c3n2)c1,7.2,6.9,5.4,0.3,2.9,nt,nt
COC(=O)c1ccc(NCc2c(O)ccc(O)c2Br)cc1Cl,32.2*,40.6*,8.8,0.4,17.1*,4.0,1.2
Cc1ccc(S(=O)(=O)N(C)C)cc1NC(=S)NNC(=O)C1CC1,2.4,20.0*,-12.5,0.0,-2.4,0.3,-0.2
